Measurements as given in ChEMBL document CHEMBL3988442, “University of Dundee, Small-Polar-MMV Screening Library” (2021).
Among all 53,000 compounds or so, about 900 (1.7%) showed an effect of 50% or more. What follows is part of a selection rich in strong results, with near analogues and random picks from the rest.

system: Mycobacterium tuberculosis; experiment: Cornell - Phenotypic assay to identify agents that inhibit growth of Mycobacterium tuberculosis; assay type: functional; design: scale not given: direction of the effect not stated beside the values; details: 10 mM as filed; unlikely as a test dose

| Compound | Percent Effect [%] |
| --- | --- |
| COCCN(C)C[C@@H]1CN(C(=O)c2ccc(OC)c(F)c2)C[C@@H]1CO | 3.272 |
| CN1C(=O)CCCC12CCCN(Cc1cccs1)C2.O=C(O)C(F)(F)F (centres undefined) | 15.82 |
| NC(=O)C(NC(=O)COC1CCCCC1)c1ccccc1 (centres undefined) | 22.67 |
| O=C(c1ccncc1F)N1CCc2ncnc(-c3ccncc3)c2CC1 | -7.007 |
| O=C(Nc1ccccc1OCc1ccccn1)NC1CCOCC1 | 30.18 |
| COCCNC(=O)c1c(-n2cnnn2)sc2c1CCCC2 | 24.57 |
| CC(=O)Nc1cc(C2CC2)nn1-c1nc(C)c(C)c(=O)[nH]1 | -29.54 |
| CNc1nc(C(=O)NCc2cccnc2N(C)C)cs1 | 28.41 |
| CCc1cc(O)n2nc(C3CCN(C(=O)c4ccccn4)CC3)cc2n1 | 37.19 |
| Cc1cc(CN2CC[C@H]3C[C@@H](c4nc(C5CC5)cs4)O[C@@H]3C2)no1 | 0.1287 |
| CC(C)Nc1nc(C(=O)Nc2ccccn2)cs1 | 27.58 |
| COC(=O)c1ccc(N2CCC(C(O)c3ccccc3)CC2)nn1 (centres undefined) | 106 |
| Cc1ccc(-c2nc(CN3CCn4c(C)nnc4C3)co2)cc1 | -23.96 |
| CCc1sc(-c2nnc(CNC(C)Cn3cccn3)o2)cc1C (centres undefined) | 50.91 |
| Cc1cnc(N2CCc3onc(COc4cccnc4)c3C2)nc1 | -20.46 |
| O=c1c(S(=O)(=O)N2CCCCC2)cccn1Cc1ccccc1Cl | 9.959 |
| CC(Nc1nc2c(cnn2C)c(=O)[nH]1)c1ccc(F)cc1 (centres undefined) | 46.54 |
| COCCOc1ncccc1CNCc1c(C)nn(C)c1N(C)C | 87.98 |
| COc1ccc(C2Nc3cc(Cl)ccc3C3=NCCN32)cc1O (centres undefined) | 10.02 |
| COCCN1CCC2(CC1)CN(C(=O)Cc1cccnc1)CCO2.O=C(O)C(F)(F)F.O=C(O)C(F)(F)F | 26.19 |
| Cc1c(CN2CCc3nc4sccc4c(=O)n3CC2)cnn1C.Cl | 51.95 |
| CC(NC(=O)N1CCN(c2cccs2)CC1)c1ccc(C#N)cc1 (centres undefined) | 66.35 |
| COc1cc(CN2CC(=O)N(c3ccc(C)cc3)CC2C)cc(OC)c1 (centres undefined) | 47.02 |
| CCCN(CC(=O)NC)C(=O)c1ccc(-c2nc(C)cs2)cc1 | 8.736 |
| O=C(Cc1c[nH]c2ccccc12)N1CCN(C(=O)c2ccoc2)CC1 | -1.862 |
| CCc1ccc(CN(CCCn2ccnc2)Cc2ccc(C)s2)o1.O=C(O)CC(O)(CC(=O)O)C(=O)O | 67.99 |

| Compound | Percent Effect [%] |
| --- | --- |
| COc1ccc(N2CCC(N3C[C@H](NC(C)=O)[C@@H](C(C)C)C3)CC2)cc1 | 33.6 |
| Cc1cc(=O)n2ncnc2n1CC(O)c1cc(F)ccc1F (centres undefined) | -70.76 |
| CSc1[nH]c(=O)c(C(=O)N2CCCC2C2CCCC2)cc1C#N (centres undefined) | 65.7 |
| CSc1cccc(CN(C)C(=O)c2cccc(C3CCCNC3)c2)c1 (centres undefined) | 36.25 |
| CCCN(CCC)c1nc(N)nc(-c2cc(Cl)ccc2OC)n1 | 61.82 |
| Cc1nn(C)c2c(=O)n(CC(=O)NCCC(C)C)ccc12 | 2.416 |
| N#Cc1cccnc1N1CCC(OCCc2ccccc2)CC1 | 33.41 |
| CCC1CN(CCCNS(C)(=O)=O)c2ccccc2O1 (centres undefined) | 99.54 |
| COc1cccc(Cn2[nH]c(C)c3c(NC(=O)C(C)OC)nnc2-3)c1 (centres undefined) | 19.31 |
| Cc1cc(NCc2ccccc2)nc2[nH]nc(N)c12 | 99.95 |
| CCC(C)NC(=O)CS(=O)(=O)Cc1ccccc1Cl (centres undefined) | 2.34 |
| Cc1noc2ncc(S(=O)(=O)N3CCCC(C)(C)CC3)cc12 | 49.9 |
| CCC1CNCc2cc3c(OC)ccc(OC)c3nc2O1 (centres undefined) | 6.248 |
| CC(=O)N[C@H]1CN(S(=O)(=O)N(C)Cc2ccccc2)C[C@@H]1C1CC1 | 14.84 |
| Cc1[nH]ccc1C(=O)N(Cc1ccc(O)cc1)CC1CC1 | 103.8 |
| O=C(CC1CCc2ccccc21)N1CCC(C(=O)O)(n2ccnc2)CC1 (centres undefined) | -2.815 |
| OCCn1nccc1C1CCN(CCOc2ccccc2)CC1 | -26.3 |
| CC(C)CCc1n[nH]c(C(=O)O)c1Cl | -0.9753 |
| Cc1cc(NCCNS(C)(=O)=O)nc2cc3c(cc12)CCC3 | -25.91 |
| CC(C)Cc1noc(-c2ccc(NCc3noc(C(C)C)n3)nc2)n1 | 44.87 |
| Cc1cn2nc(N3CCn4c(nnc4C(C)C)C3)sc2n1 | -4.534 |
| COC1COC2(CCN(Cc3ccccc3F)CC2)C1.O=C(O)C(F)(F)F (centres undefined) | 10.15 |
| COc1ccc2c(ccn2CC(=O)N2CCCC2Cn2cccn2)c1 (centres undefined) | 24.26 |
| Cc1nn(C)cc1NC(=O)CN1CCC(Oc2cnccn2)CC1 | 11.01 |
| CCC(CN1CCCCC1)NC(=O)C1(c2cccc(F)c2)CC1.O=C(O)CC(O)(CC(=O)O)C(=O)O (centres undefined) | 45.73 |
| Cc1nn(C)c(C)c1S(=O)(=O)NCCn1ccc(-c2cccs2)n1 | -2.587 |

| Compound | Percent Effect [%] |
| --- | --- |
| Cc1cc(CN(C)C(=O)CN2CCCCCC2=O)no1 | 6.807 |
| CCN(Cc1cccc(C)c1)Cn1nc(C)c2c(C)onc2c1=O | -12.96 |
| Cc1cnc(-c2nc(O)c3c(n2)CN(C(=O)C2CCOC2)CC3)cn1 (centres undefined) | 13.55 |
| COCC(=O)N1CCCC(c2nc(N(C)C)ncc2-c2ccccc2)C1 (centres undefined) | 21.17 |
| CC(C)(Oc1ccc(F)cc1)C(=O)NCc1ccco1 | 22.85 |
| Cn1c(CCN2CCN(c3ccc(O)cc3)CC2)nc2ccccc21 | 103.8 |
| FC1(F)CCN(Cc2cccnc2)CC12CCN(c1ccccn1)C2.O=C(O)C(F)(F)F.O=C(O)C(F)(F)F.O=C(O)C(F)(F)F (centres undefined) | -7.439 |
| OCCN1CCN(Cc2cc3c(cc2Br)OCCO3)CC1 | -50.33 |
| COCCC(=O)N1CCC(c2cncc(Oc3cccnc3)n2)CC1 | -4.018 |
| Cc1cccc(=O)n1CCC(=O)N1CC[C@@](O)(C2CCC2)[C@H](C)C1 | 13.12 |
| Cc1nnc(CN(Cc2ccccc2Br)C2CC2)o1 | 42.91 |
| CC(C)c1nn(C)c(N(C)C)c1CNC1CCN(C2CC2)CC1.Cl | 42.5 |
| COCCn1c2c(ccc1=O)CCN(C(=O)C1CC=CC1)CC2 | 18.02 |
| CN1C(=O)[C@H](OC(N)=O)[C@@H](C(=O)Nc2ccccc2)C12CCNCC2 | -56.88 |
| O=C(NCCCN1CCOCC1)c1ccc(-n2ccc3ccccc32)s1 | -5.378 |
| O=C(Cc1ccccc1)NCc1ccc(-c2ccccc2C(=O)O)cn1 | 48.74 |
| N#Cc1cn[nH]c1NCc1cc(Cl)cc(Cl)c1O | 4.06 |
| CC(Nc1nc(-c2ccccc2)nc2c1CCNCC2)c1cccnc1 (centres undefined) | 76.64 |
| COCCN1C(=O)C2(CCC(C(=O)Nc3cccc(C)c3)CC2)N=C1C (centres undefined) | 23.11 |
| CN(C)c1ncc(-c2cc(C(=O)O)n(CC3CC3)c2)cn1 | 80.35 |
| CC(CNC(=O)Nc1ccc(F)cc1-n1cccc1)N1CCOCC1 (centres undefined) | 31.56 |
| CCCC(=O)N1CCOC2(COCCN(CC(=O)NC)C2)C1.O=C(O)C(F)(F)F (centres undefined) | 6.771 |
| CC(C(N)=O)n1nc(-c2cccs2)cc(N)c1=O (centres undefined) | -30.4 |
| CC(c1ccc(F)cc1F)N1CCN(CCC(=O)NC(N)=O)CC1 (centres undefined) | -2.983 |
| O=C(c1cc(COc2ccc3c(c2)OCO3)[nH]n1)N1CCSCC1 | 102 |
| CCOCCNc1nc(C2CCCC2)nc2c1cnn2C | 15.61 |

| Compound | Percent Effect [%] |
| --- | --- |
| CNC(=O)C1CCN(C(=O)NCc2ccc(-c3ccn[nH]3)cc2)CC1 | -24.99 |
| O=C(NCc1cccs1)NCC(O)c1ccoc1 (centres undefined) | 18.49 |
| c1ccc2sc(CN3CCCC3c3noc(C4CC4)n3)nc2c1 (centres undefined) | 50.21 |
| CC(C)C[C@@H]1N[C@H](C(=O)NCC2CC2)Cc2c[nH]c3cccc1c23 | 40.17 |
| CN(Cc1nc(C(F)(F)F)cs1)C(=O)CCc1ccccn1 | 3.481 |
| Cc1cc(C)n(-c2nc(NCCCO)c3c4c(sc3n2)CCCC4)n1 | 82.78 |
| CC(=O)NCC1CCN(c2ccnc3ccc(Br)cc23)CC1 | 9.267 |
| Cc1cnc2n(c1=O)C(CC(=O)NCc1ccco1)CS2 (centres undefined) | 22.84 |
| CN(C)CCN1C(=O)CCC12CCCN(C(=O)c1ccncc1F)C2.O=C(O)C(F)(F)F (centres undefined) | -23.79 |
| CS(=O)(=O)c1cnc(N2CCCC2)nc1C1CCN(C(=O)C2CC2)CC1 | 60.16 |
| Cc1nc2ccc(C(=O)N3C[C@@H](O)[C@H](N4CCCC4)C3)cc2[nH]1 | 1.956 |
| Cc1[nH]/c(=N\C(=O)c2csc(NC3CC3)n2)sc1C | 53.16 |
| O=C(Cn1cc(Cl)cn1)NCCN1CCC(O)(c2ccc(F)cc2)CC1 | 36.23 |
| CSCCC(=O)N1CCCC(c2ncc[nH]2)C1 (centres undefined) | 7.779 |
| O=C(NCc1ccccc1CN1CCOCC1)c1ccc(Br)cc1F | 8.243 |
| CCc1ccc(C(=O)N2CCC(Nc3ccc(C)nn3)CC2)o1 | 29.19 |
| Cc1cc(N2CCOCC2)ccc1NC(C)c1nc(C(C)(C)C)no1 (centres undefined) | 76.4 |
| CC(C)CCC(=O)Nc1ccc2oc(=O)n(CCN(C)C)c2c1 | -39.6 |
| Cc1ccc(OCCCNC(=O)C2(C)CC(=O)N3C=CC=CC3=N2)cc1 (centres undefined) | 45.74 |
| COCCN1CC2(CCN(C(=O)c3ccno3)CC2)c2ccccc21.O=C(O)C(F)(F)F | -25.4 |
| CN1CCN(c2nc(O)cc(Cc3ccccc3F)n2)CC1 | 10.81 |
| O=C(C1CC1)N1CCC2(CC1)OCCO2 | -14.17 |
| CSCC(=O)Nc1nccn1Cc1ccc(Br)cc1 | 106.3 |
| CC(=O)NCCCNCc1c(C)nn(CC(C)C)c1N(C)C | 2.619 |
| Cc1[nH]/c(=N/C(=O)Cn2nc(N3CCOCC3)ccc2=O)sc1C | -3.782 |
| CC(=O)c1nn(-c2ccccc2Cl)c(C)c1C(C)=O | 14.3 |
